From PubChem BioAssay (NCATS)
Results filed as inconclusive are left out. Activity calls are given as the source filed them. The call rests on the fitted dose curve; in most records, active means well fitted activation curve with a large enough effect in the main read-out, with a control signal flat (not every such curve was filed as active); inconclusive means small, poorly fitted or top-dose-only effect, or effect the other way, or a change in a side signal; inactive means flat fitted curve, though single readings scatter.

The compounds below were run against 3',5'-cyclic-AMP phosphodiesterase 4B (Homo sapiens) (UniProt Q07343) (assay: qHTS Assay for Inhibitors of PDE-IV (AID 607)). Conditions: HEK293 ACTOne CNG channel cells, membrane potential fluorescence; series mostly up to 22.9 µM.
How it was run: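 The readout is membrane depolarisation from a cAMP-sensing CNG channel, detected with a potential dye at ex 535/em 590. Cells were HEK293-derived (endogenous PDE-IV) at 1000 cells/well, titrated up to 22.9 uM final.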

Chain of 3',5'-cyclic-AMP phosphodiesterase 4B (Homo sapiens) (Q07343 whole entry, looked up): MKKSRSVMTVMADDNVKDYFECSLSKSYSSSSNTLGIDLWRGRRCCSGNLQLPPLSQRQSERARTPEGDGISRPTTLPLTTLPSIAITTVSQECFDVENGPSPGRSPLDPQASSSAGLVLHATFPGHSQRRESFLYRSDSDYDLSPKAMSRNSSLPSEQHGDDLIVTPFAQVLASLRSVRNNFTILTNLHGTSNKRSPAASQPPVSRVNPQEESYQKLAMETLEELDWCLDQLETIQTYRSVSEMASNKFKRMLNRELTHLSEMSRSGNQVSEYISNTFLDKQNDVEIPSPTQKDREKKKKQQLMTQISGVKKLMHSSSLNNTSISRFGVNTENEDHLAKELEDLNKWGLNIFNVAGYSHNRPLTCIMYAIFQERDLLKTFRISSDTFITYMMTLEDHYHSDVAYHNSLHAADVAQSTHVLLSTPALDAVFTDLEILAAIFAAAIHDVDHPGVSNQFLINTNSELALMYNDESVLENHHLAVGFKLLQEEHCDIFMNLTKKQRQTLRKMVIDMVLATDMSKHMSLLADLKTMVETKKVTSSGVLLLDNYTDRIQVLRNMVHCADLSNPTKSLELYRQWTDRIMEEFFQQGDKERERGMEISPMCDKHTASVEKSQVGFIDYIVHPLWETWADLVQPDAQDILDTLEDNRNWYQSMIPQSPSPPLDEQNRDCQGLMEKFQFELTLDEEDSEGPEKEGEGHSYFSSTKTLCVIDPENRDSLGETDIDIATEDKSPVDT

Potency, inactive:
Cc1noc(C)c1-c1nc(N2CCOCC2)c2ccccc2n1
Cc1noc(C)c1C(=O)N1CCC2(CCCN(C(=O)Nc3ccccc3)C2)CC1
CNc1nc(-c2ccccc2C(F)(F)F)nc2ccccc12
COc1ccc(Oc2ncc3nc(-c4ccc(F)cc4)c(=O)n(C)c3n2)cc1
O=C(Nc1cccc(F)c1)N1CC2(CCN(C(=O)c3cccc(F)c3)CC2)C1
O=C(c1ccncc1)N1CCC2(CCN(Cc3ccccc3)CC2)CC1
Cc1cnc(CNc2ncnc3ccc(-c4ccccc4CN(C)C)cc23)cn1
CC(=O)N1CCC[C@@]2(CCN(C(=O)Nc3cccc(C#N)c3)C2)C1
COCC(=O)N1CCC2(CCN(Cc3ccc(C#N)cc3)CC2)CC1
Cn1cccc1C(=O)N1CCC2(CCCN(Cc3ccncc3)C2)CC1
CS(=O)(=O)Nc1cccc(-c2nc(NCCN3CCOCC3)c3ccccc3n2)c1
Cc1nc2cnc(N3CCNCC3)nc2n(CCC#N)c1=O
CNc1ncnc2ccc(-c3cccc(NS(C)(=O)=O)c3)cc12
N#Cc1cccc(NC(=O)N2CC[C@@]3(CCCN(C(=O)c4ccco4)C3)C2)c1
CC(=O)NCCNc1nc(-c2ccc(N(C)C)cc2)nc2ccccc12
O=C(c1csnn1)N1CCC2(CCN(Cc3ccccc3)CC2)CC1
Cc1cnc(CNc2nc(-c3ccc(N(C)C)cc3)nc3ccccc23)cn1
Cn1cc(C(F)(F)F)nc1-c1ccc(OC[C@@H](O)CNCCOc2ccc(O)c(C(N)=O)c2)cc1
CN(C)c1ccc(-c2nc(N(C)C)c3ccccc3n2)cc1
O=C(c1ccncc1)N1CCC2(CC1)CCN(c1ccncc1)CC2
CC(=O)NCCNc1ncncc1-c1ccccc1C(F)(F)F
O=C(c1ccco1)N1CCC[C@@]2(CCN(c3ccccn3)C2)C1
O=C(Nc1cccc(F)c1)N1CC2(CCN(C(=O)c3cnccn3)CC2)C1
Cc1noc(C)c1C(=O)N1CCC2(CC1)CN(c1ccccn1)C2
Cc1cnc(CNc2cc(-c3ccoc3)ncn2)cn1
COCCNc1nc(-c2ccccc2C)nc2ccccc12
O=C(c1ccco1)N1CCC[C@@]2(CCN(C(c3ccccc3)c3ccccc3)C2)C1
COc1ccc(C(=O)N2CCC[C@@]3(CCN(C(=O)NC(C)C)C3)C2)cc1
Cn1cccc1C(=O)N1CCC2(CCCN(c3ccncc3)C2)CC1
COc1ccc(NC(=O)N2CC3(CCN(C(=O)c4csnn4)CC3)C2)cc1
COc1ccc2[nH]cc(CCNc3ccnc(-c4cccc(NS(C)(=O)=O)c4)n3)c2c1
O=C(c1ccncc1)N1CCC[C@@]2(CCN(Cc3ccncc3)C2)C1
COc1ccc(CNc2cc(-c3ccccc3CN(C)C)ncn2)c(OC)c1
O=C(c1ccncc1)N1CCC2(CC1)CCN(c1ccc(-c3ccccc3)cc1)CC2
COc1ccc(CNc2nc(-c3ccoc3)nc3ccccc23)c(OC)c1
